In PubChem BioAssay (NCATS) one finds activation and Potency data, which are given here for ten molecules.

Values joined by “and” are separate entries in the source; they are usually repeats but may differ in a detail not shown here. Equal values may be shown once. Results filed as inconclusive are left out. Active and inactive are the calls of the source. Calls come from the whole dose curve; as a rule, active = well fitted activation curve with a large enough effect; inconclusive = small, poorly fitted or top-dose-only effect; inactive = no such curve, though single readings can be large or run the other way.
Potency is the fitted concentration of half-maximal effect.

This assay deals with Cellular tumor antigen p53 (Homo sapiens) (UniProt P04637). The assay is described as follows: Primary qHTS for small molecule compounds that upregulate eGFP-tagged delta133p53alpha (in N-terminal) cells. (AID 2060322).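 For activation: cells pre-induced with doxycycline then dosed without doxycycline; series mostly up to about 56 µM; 0% = DMSO vehicle and 100% = reference activator.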 Note: nearly all actives have a fitted effect of over 75% in size. The conditions noted are these: NCI-H358 eGFP-delta133p53alpha fluorescence, 24 h; activation: stronger effect = higher value. The method, boiled down: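 NCI-H358 cells pre-induced 24 h with 10 ng/ml doxycycline for eGFP-delta133p53alpha, plated dox-free and exposed 24 h at 37C to titrated compounds. Fixed, Hoechst-stained; gated GFP peak intensity by laser scanning cytometry, normalized to DMSO (0%) and 57.5 uM 5-azacytidine (100%).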
Chain of Cellular tumor antigen p53 (Homo sapiens) (P04637 whole entry, looked up): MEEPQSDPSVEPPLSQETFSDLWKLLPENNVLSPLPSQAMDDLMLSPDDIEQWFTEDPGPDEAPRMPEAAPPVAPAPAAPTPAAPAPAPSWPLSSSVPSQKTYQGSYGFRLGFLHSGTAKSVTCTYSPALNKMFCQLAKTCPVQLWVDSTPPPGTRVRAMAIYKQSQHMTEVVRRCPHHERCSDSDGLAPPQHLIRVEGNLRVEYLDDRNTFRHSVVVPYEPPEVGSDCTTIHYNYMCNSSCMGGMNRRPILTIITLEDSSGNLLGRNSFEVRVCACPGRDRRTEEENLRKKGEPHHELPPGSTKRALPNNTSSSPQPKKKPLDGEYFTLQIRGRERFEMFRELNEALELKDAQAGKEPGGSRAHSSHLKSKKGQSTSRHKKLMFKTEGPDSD
For the molecule `C=C[C@H]1[C@H](O[C@@H]2O[C@H](CO)[C@@H](O)[C@H](O)[C@H]2O)OC=C(C(=O)OC)[C@H]1CCOC(=O)c1cc(O)c(O)c(O)c1`, the activation was 0% (inactive).
For `C[C@@H]1O[C@@H](O[C@@H]2[C@@H](O)[C@@H](O[C@]3(CO)O[C@H](CO)[C@@H](O)[C@@H]3OC(=O)/C=C/c3ccc(O)cc3)O[C@H](CO)[C@H]2OC(=O)/C=C/c2ccc(O)cc2)[C@H](O)[C@H](O)[C@H]1O[C@@H]1O[C@@H](C)[C@H](O[C@@H]2OC[C@](O)(CO)[C@H]2O)[C@@H](O)[C@H]1O`, the activation was -2.68% (inactive).
Still for that read-out and setting: the value for `COc1cc(C2Oc3c(OC)cc(CCCO[C@@H]4O[C@H](CO)[C@@H](O)[C@H](O)[C@H]4O)cc3C2CO)ccc1O` (stereo not given in full) was -6.25% (inactive); that for `N#Cc1ccc2[nH]cc(CCCCN3CCN(c4ccc5oc(C(N)=O)cc5c4)CC3)c2c1` was 11.5% (inactive); that for `Cn1cc(-c2ccc3ncc(Cc4ccc5ncccc5c4)n3n2)cn1` was 15.2% (inactive) and 9.55% (inactive).
Consider `Cc1ccc(NC(=O)N2CCN(c3nc(N)nc4sc(-c5cccnc5)nc34)CC2)cc1`, for which the activation was 26.7% (inactive).
As to `C=CC(=O)N1CCN(C(=O)CNc2cc(I)c(Cl)cc2O)CC1`, the activation was 8.59% (inactive).
Regarding `C=CC(=O)Nc1cccc(Nc2nc(Nc3ccc(Oc4ccnc(C(=O)NC)c4)cc3)ncc2F)c1`, the Potency is 4.26 µM (active).
With `OCC(O)C(c1c[nH]c2ccccc12)c1c[nH]c2ccccc12` (stereo not given), the activation was -8.93% (inactive).
With `O=C(NCCCCCCCCNC(=O)C(Cl)Cl)C(Cl)Cl`, the activation is -0.333% (inactive).
